Among the data in PubChem BioAssay (EPA / NIEHS) are outcome and AC50 values, retold here.

Active and inactive are the calls of the source. Rule for the calls: active = hit-call score of the fitted dose curve at least 0.9, where 1 is the maximum; inactive = score below 0.9.

Read-out in experiment [1]: Fatty acid synthase (Homo sapiens) (UniProt P49327)
The experiment is described as follows: LTEA_HepaRG_FASN: Life Technologies and Expression Analysis (LTEA) Assay for Fatty Acid Synthase (FASN) using HepaRG (AID 2283448). The following applies: mRNA level, 48 h; actives raise or lower the signal. An outline of the steps:
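In human HepaRG cultures, 48 h chemical exposure (up to 100 uM, 0.5% DMSO) preceded TaqMan qRT-PCR of FASN.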

Read-out in experiment [2]: Cyclin D2 (CCND2), CCND2 (gene 894)
In words: LTEA_HepaRG_CCND2: Life Technologies and Expression Analysis (LTEA) Assay for Cyclin D2 (CCND2) using HepaRG (AID 2283449). Conditions: mRNA level, 48 h; actives raise or lower the signal. An outline of the steps:
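CCND2 transcript levels, quantified by qRT-PCR and normalised to three housekeeping genes, were fitted bidirectionally against 0.5% DMSO. HepaRG cultures were dosed 48 h in duplicate with an 8-point half-log series up to 100 uM.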

Read-out in experiment [3]: Cyclin Dependent Kinase Inhibitor 1A (CDKN1A), CDKN1A (gene 1026)
In words: LTEA_HepaRG_CDKN1A: Life Technologies and Expression Analysis (LTEA) Assay for Cyclin Dependent Kinase Inhibitor 1A (CDKN1A) using HepaRG (AID 2283450). The following applies: mRNA level, 48 h; actives raise or lower the signal. The gist of the method: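 Cryopreserved HepaRG cells were plated and cultured 48 h, then switched to serum-free induction medium. Chemicals (eight half-log concentrations, top 100 uM, 0.5% DMSO) were applied for 48 h. Lysates underwent qRT-PCR for CDKN1A with housekeeping normalization.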

Read-out in experiment [4]: Cyclin D1 (CCND1), CCND1 (gene 595)
The experiment is described as follows: LTEA_HepaRG_CCND1: Life Technologies and Expression Analysis (LTEA) Assay for Cyclin D1 (CCND1) using HepaRG (AID 2283451). Conditions: mRNA level, 48 h; actives raise or lower the signal. The gist of the method:
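Human liver HepaRG line; 48 h dosing, 8 conc. ≤100 uM, 0.5% DMSO; TaqMan qRT-PCR mRNA, 3 housekeeping genes; bidirectional curve fit vs DMSO.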

Read-out in experiment [5]: catalase (CAT), CAT (gene 847)
The experiment is described as follows: LTEA_HepaRG_CAT: Life Technologies and Expression Analysis (LTEA) Assay for catalase (CAT) using HepaRG (AID 2283452). Conditions: mRNA level, 48 h; actives raise or lower the signal. An outline of the steps:
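Expression of CAT was quantified by TaqMan qRT-PCR with ACTB/GAPDH/POLR2A normalization after 48 h chemical exposure of HepaRG. Eight-point half-log series, top 100 uM, in 0.5% DMSO; gain or loss fitted against vehicle.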

Read-out in experiment [6]: flavin-containing dimethylaniline monooxygenases 3 (FMO3), FMO3 (gene 2328)
The experiment is described as follows: LTEA_HepaRG_FMO3: Life Technologies and Expression Analysis (LTEA) Assay for flavin-containing dimethylaniline monooxygenases 3 (FMO3) using HepaRG (AID 2283453). The following applies: mRNA level, 48 h; actives raise or lower the signal. An outline of the steps: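 Eight-point concentration-response in serum-free HepaRG cultures (top 100 uM, 0.5% DMSO, 48 h). Read-out: FMO3 mRNA level normalized to three endogenous control genes, fitted bidirectionally versus vehicle.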

Read-out in experiment [7]: Cytochrome P450 (CYP1A1), CYP1A1 (gene 1543)
The experiment is described as follows: LTEA_HepaRG_CYP1A1: Life Technologies and Expression Analysis (LTEA) Assay for Cytochrome P450 (CYP1A1) using HepaRG (AID 2283454). The following applies: mRNA level, 48 h; actives raise or lower the signal. An outline of the steps: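 Induction of CYP1A1 mRNA in a human hepatic cell line was measured 48 h after dosing, with 1 mM phenobarbital as induction positive control and 0.5% DMSO vehicle as baseline for bidirectional curve fitting.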

Read-out in experiment [8]: CFLAR gene, CFLAR (gene 8837)
The experiment is described as follows: LTEA_HepaRG_CFLAR: Life Technologies and Expression Analysis (LTEA) Assay for CFLAR gene using HepaRG (AID 2283455). The following applies: mRNA level, 48 h; actives raise or lower the signal. The gist of the method:
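Transcript level by qRT-PCR (normalized to ACTB, GAPDH and POLR2A) after 48 h chemical exposure of HepaRG cells, top concentration 100 uM with half-log steps, 0.5% DMSO vehicle, duplicates; fitted bidirectionally against DMSO baseline.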

Read-out in experiment [9]: Forkhead box O1 (FOXO1), FOXO1 (gene 2308)
In words: LTEA_HepaRG_FOXO1: Life Technologies and Expression Analysis (LTEA) Assay for Forkhead box O1 (FOXO1) using HepaRG (AID 2283456). The following applies: mRNA level, 48 h; actives raise or lower the signal. An outline of the steps: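 FOXO1 transcript quantified by qRT-PCR after 48 h chemical exposure (top 100 uM, half-log steps, 0.5% DMSO) of HepaRG cells, housekeeping-normalized (ACTB/GAPDH/POLR2A). Changes fitted in both directions relative to vehicle.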

Read-out in experiment [10]: growth arrest and DNA damage 45 (GADD45A), GADD45A (gene 1647)
In words: LTEA_HepaRG_GADD45A: Life Technologies and Expression Analysis (LTEA) Assay for growth arrest and DNA damage 45 (GADD45A) using HepaRG (AID 2283458). Conditions: mRNA level, 48 h; actives raise or lower the signal. An outline of the steps:
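Eight-point concentration-response in HepaRG cells: 48 h chemical exposure, 0.5% DMSO vehicle, top dose 100 uM. Normalized qRT-PCR mRNA readout with bidirectional fitting relative to DMSO.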

Read-out in experiment [11]: Forkhead box O3 (FOXO3), FOXO3 (gene 2309)
In words: LTEA_HepaRG_FOXO3: Life Technologies and Expression Analysis (LTEA) Assay for Forkhead box O3 (FOXO3) using HepaRG (AID 2283459). The following applies: mRNA level, 48 h; actives raise or lower the signal. The gist of the method: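 FOXO3 transcript measured by qRT-PCR (normalized to ACTB, GAPDH, POLR2A) after 48 h exposure of HepaRG cells in serum-free induction medium. Duplicates, eight half-log concentrations up to 100 uM, 0.5% DMSO; gain or loss fitted against DMSO.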

Read-out in experiment [12]: ABC Transporter (ABCB1), ABCB1 (gene 5243)
The experiment is described as follows: LTEA_HepaRG_ABCB1: Life Technologies and Expression Analysis (LTEA) Assay for ABC Transporter (ABCB1) using HepaRG (AID 2283460). Conditions: mRNA level, 48 h; actives raise or lower the signal. An outline of the steps: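 ABCB1 transcript level measured by TaqMan qRT-PCR against three housekeeping genes after 48 h chemical exposure of differentiated HepaRG cells. Top concentration 100 uM, half-log steps, eight points, 0.5% DMSO vehicle; bidirectional fit relative to DMSO.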

Read-out in experiment [13]: growth arrest and DNA damage 45 (GADD45B), GADD45B (gene 4616)
In words: LTEA_HepaRG_GADD45B: Life Technologies and Expression Analysis (LTEA) Assay for growth arrest and DNA damage 45 (GADD45B) using HepaRG (AID 2283461). Conditions: mRNA level, 48 h; actives raise or lower the signal. The gist of the method: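 Values are bidirectional concentration-response fits against 0.5% DMSO controls. Underlying data: qRT-PCR mRNA levels in human HepaRG liver cells treated 48 h in serum-free induction medium, eight concentrations topping at 100 uM.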

Read-out in experiment [14]: ABC Transporter (ABCC3), ABCC3 (gene 8714)
In words: LTEA_HepaRG_ABCC3: Life Technologies and Expression Analysis (LTEA) Assay for ABC Transporter (ABCC3) using HepaRG (AID 2283462). Conditions: mRNA level, 48 h; actives raise or lower the signal. The gist of the method:
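Differentiated HepaRG liver cells receive test chemicals at eight concentrations (max 100 uM) for 48 h. Expression of ABCC3 is quantified by qRT-PCR against ACTB, GAPDH and POLR2A, and activity is fitted in both directions against the DMSO control.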

Read-out in experiment [15]: ABC Transporter (ABCB11), ABCB11 (gene 8647)
The experiment is described as follows: LTEA_HepaRG_ABCB11: Life Technologies and Expression Analysis (LTEA) Assay for ABC Transporter (ABCB11) using HepaRG (AID 2283463). The following applies: mRNA level, 48 h; actives raise or lower the signal. An outline of the steps: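 ABCB11 transcript levels quantified by TaqMan qRT-PCR against three housekeeping genes after 48 h chemical exposure of HepaRG cultures. Concentrations up to 100 uM in half-log steps, 0.5% DMSO vehicle; both induction and suppression scored.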

Read-out in experiment [16]: ABC Transporter (ABCC2), ABCC2 (gene 1244)
In words: LTEA_HepaRG_ABCC2: Life Technologies and Expression Analysis (LTEA) Assay for ABC Transporter (ABCC2) using HepaRG (AID 2283464). Conditions: mRNA level, 48 h; actives raise or lower the signal. An outline of the steps:
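Gene expression of ABCC2 was determined by qRT-PCR in HepaRG cells exposed 48 h to chemicals (highest 100 uM, half-log dilutions). Activity was fitted in both directions relative to 0.5% DMSO vehicle.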

Read-out in experiment [17]: Broad substrate specificity ATP-binding cassette transporter ABCG2 (Homo sapiens) (UniProt Q9UNQ0)
In words: LTEA_HepaRG_ABCG2: Life Technologies and Expression Analysis (LTEA) Assay for ABC Transporter (ABCG2) using HepaRG (AID 2283465). The following applies: mRNA level, 48 h; actives raise or lower the signal. An outline of the steps: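 ABCG2 transcript was quantified by TaqMan qRT-PCR against three housekeeping genes in HepaRG cells. Cells were treated in duplicate for 48 h across an 8-point half-log series up to 100 uM, with 0.5% DMSO vehicle. Gain or loss versus DMSO was fit.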

Read-out in experiment [18]: ATP-citrate lyase (ACLY), ACLY (gene 47)
The experiment is described as follows: LTEA_HepaRG_ACLY: Life Technologies and Expression Analysis (LTEA) Assay for ATP-citrate lyase (ACLY) using HepaRG (AID 2283466). Conditions: mRNA level, 48 h; actives raise or lower the signal. The gist of the method: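 ACLY mRNA quantified by qRT-PCR on Fluidigm arrays against three housekeeping genes, after 48 h chemical treatment of HepaRG cells (top concentration 100 uM, half-log steps, 0.5% DMSO vehicle). Up- or down-regulation fitted relative to DMSO.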

Read-out in experiment [19]: Peroxisomal acyl-coenzyme A oxidase 1 (ACOX1) gene, ACOX1 (gene 51)
The experiment is described as follows: LTEA_HepaRG_ACOX1: Life Technologies and Expression Analysis (LTEA) Assay for Peroxisomal acyl-coenzyme A oxidase 1 (ACOX1) gene using HepaRG (AID 2283467). Conditions: mRNA level, 48 h; actives raise or lower the signal. The gist of the method: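 ACOX1 transcript levels were quantified by TaqMan qRT-PCR against three housekeeping genes after 48 h chemical exposure of differentiated human HepaRG cells. Exposure used eight half-log steps topping at 100 uM, 0.5% DMSO vehicle, in duplicate. Bidirectional curve fits were made relative to DMSO.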

Experiment [20] is described as follows: CEETOX_H295R_TESTO: CeeTox H295R High-throughput Steroidogenesis Assay for Testosterone (TESTO) (AID 2283457).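 For AC50: cells exposed to chemicals for 48 h before medium collection.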 Conditions: actives raise or lower the signal. The gist of the method:
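Testosterone synthesis is assessed in human adrenocortical H295R cells after 48 h of chemical exposure, using HPLC-MS/MS of extracted medium. Activity is fitted in both directions against DMSO control.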

Sequence of Broad substrate specificity ATP-binding cassette transporter ABCG2 (Homo sapiens) (Q9UNQ0 whole entry, looked up): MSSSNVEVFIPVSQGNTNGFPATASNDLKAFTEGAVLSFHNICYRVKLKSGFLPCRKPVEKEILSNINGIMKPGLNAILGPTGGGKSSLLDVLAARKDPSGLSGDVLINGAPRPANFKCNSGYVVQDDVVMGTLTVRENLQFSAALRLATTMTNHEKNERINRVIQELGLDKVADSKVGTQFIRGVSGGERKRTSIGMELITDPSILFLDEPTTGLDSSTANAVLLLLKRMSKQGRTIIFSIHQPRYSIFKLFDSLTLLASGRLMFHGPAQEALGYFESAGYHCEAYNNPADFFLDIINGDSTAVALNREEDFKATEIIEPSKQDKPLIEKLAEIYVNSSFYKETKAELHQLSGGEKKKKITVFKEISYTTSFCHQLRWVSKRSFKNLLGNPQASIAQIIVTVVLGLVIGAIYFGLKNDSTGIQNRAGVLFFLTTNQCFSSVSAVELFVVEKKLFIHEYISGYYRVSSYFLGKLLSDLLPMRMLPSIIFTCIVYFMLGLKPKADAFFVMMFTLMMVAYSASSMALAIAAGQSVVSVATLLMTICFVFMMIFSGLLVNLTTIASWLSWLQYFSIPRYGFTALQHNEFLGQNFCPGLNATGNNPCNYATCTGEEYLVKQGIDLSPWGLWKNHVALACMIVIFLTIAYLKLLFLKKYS
Sequence of Fatty acid synthase (Homo sapiens) (P49327 whole entry, looked up): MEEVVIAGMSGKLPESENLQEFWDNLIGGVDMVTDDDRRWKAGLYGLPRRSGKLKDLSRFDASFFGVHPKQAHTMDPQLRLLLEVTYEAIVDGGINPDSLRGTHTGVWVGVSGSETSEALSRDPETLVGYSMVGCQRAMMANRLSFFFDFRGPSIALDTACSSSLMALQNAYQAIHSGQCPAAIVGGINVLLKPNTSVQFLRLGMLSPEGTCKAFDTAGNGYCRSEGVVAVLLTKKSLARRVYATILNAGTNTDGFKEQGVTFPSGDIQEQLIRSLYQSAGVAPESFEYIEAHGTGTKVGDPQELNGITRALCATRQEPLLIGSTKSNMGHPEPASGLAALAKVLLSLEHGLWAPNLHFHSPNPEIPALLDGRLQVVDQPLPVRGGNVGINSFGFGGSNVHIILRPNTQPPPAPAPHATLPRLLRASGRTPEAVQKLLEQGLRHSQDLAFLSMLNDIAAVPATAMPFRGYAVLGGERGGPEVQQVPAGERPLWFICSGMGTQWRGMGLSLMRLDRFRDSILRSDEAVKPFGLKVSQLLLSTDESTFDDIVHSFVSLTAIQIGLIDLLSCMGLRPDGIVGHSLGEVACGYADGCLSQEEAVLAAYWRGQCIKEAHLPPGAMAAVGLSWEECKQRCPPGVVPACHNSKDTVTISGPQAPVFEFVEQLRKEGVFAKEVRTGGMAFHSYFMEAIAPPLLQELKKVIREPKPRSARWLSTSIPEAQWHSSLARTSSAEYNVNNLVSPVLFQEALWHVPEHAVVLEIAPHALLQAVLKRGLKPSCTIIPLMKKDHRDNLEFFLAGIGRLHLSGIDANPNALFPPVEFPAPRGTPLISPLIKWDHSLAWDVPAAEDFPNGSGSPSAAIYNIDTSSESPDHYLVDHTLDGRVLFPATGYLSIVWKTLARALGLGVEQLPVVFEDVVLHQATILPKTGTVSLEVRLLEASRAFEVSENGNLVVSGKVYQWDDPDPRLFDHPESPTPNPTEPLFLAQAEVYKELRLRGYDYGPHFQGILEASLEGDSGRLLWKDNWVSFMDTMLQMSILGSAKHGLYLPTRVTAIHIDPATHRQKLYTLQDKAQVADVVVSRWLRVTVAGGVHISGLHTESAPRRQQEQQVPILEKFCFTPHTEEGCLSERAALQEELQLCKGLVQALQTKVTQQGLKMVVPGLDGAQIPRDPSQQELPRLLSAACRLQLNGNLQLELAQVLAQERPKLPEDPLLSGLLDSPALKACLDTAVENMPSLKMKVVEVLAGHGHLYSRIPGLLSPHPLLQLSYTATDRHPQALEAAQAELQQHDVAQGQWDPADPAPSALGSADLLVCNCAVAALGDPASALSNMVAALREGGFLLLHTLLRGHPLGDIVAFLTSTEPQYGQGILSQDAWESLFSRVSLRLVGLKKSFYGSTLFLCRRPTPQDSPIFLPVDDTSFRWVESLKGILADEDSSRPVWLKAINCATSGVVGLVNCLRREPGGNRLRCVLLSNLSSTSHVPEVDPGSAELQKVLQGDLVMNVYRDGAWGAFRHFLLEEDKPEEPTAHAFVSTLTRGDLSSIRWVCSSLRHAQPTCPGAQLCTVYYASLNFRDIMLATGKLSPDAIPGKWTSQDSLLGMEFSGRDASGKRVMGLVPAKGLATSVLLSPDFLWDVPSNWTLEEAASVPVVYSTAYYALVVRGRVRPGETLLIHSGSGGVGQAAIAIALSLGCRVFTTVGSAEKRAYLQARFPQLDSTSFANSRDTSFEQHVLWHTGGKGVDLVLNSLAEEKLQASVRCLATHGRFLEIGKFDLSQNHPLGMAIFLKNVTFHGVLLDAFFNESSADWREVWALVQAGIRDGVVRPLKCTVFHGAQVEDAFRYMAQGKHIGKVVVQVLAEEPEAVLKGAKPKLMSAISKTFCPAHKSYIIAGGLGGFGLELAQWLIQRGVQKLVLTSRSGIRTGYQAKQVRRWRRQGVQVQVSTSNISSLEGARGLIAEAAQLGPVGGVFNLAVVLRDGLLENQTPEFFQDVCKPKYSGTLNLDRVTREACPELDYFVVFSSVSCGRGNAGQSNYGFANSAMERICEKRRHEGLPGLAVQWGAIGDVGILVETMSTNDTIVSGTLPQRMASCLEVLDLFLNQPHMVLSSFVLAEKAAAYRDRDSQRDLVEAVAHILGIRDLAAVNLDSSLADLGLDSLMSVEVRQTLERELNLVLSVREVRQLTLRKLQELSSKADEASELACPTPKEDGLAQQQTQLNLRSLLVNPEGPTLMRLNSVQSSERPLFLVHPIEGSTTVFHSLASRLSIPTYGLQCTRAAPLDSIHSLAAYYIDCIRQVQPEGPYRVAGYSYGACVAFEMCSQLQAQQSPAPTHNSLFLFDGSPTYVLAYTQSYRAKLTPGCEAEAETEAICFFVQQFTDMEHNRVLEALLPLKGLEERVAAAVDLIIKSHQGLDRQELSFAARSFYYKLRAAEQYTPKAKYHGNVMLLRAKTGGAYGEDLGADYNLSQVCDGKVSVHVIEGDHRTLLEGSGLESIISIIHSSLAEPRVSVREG

As for `CCc1cccc(CC)c1N(COC)C(=O)CCl`, the result in experiment [1], in [2], in experiment [3], in [4], in [5] and in experiment [6] was inactive. Also, the molecule was classed as inactive in experiment [8], in experiment [9], in experiment [10], in [11], in experiment [12] and in experiment [13]. The outcome in experiment [14], in experiment [15], in [16], in experiment [17], in experiment [18] and in experiment [19] was inactive. In addition, in experiment [7], the AC50 is 50 µM (active).

As for `CCOP(=O)(NC(C)C)Oc1ccc(SC)c(C)c1` (configuration not stated), the outcome in experiment [1], in [3], in experiment [4], in experiment [5], in experiment [6] and in experiment [8] was inactive. In addition, the result in experiment [9], in experiment [10], in experiment [11], in experiment [12], in experiment [13] and in [14] was inactive. The molecule was called inactive in experiment [16], in experiment [17], in experiment [18] and in experiment [19]. The AC50 was 50 µM (active) in experiment [7], 26.2 µM (active) in experiment [20] and 5.28 µM (active) in experiment [15].

On to `CNC(=O)ON=C(SC)C(=O)N(C)C`, for which the molecule was classed as inactive in [1], in experiment [3], in experiment [4], in experiment [5], in [6] and in experiment [7]. Besides, the call in experiment [8], in experiment [9], in experiment [20], in experiment [10], in [11] and in experiment [12] was inactive. Also, the result in [13], in experiment [14], in experiment [15], in [16], in experiment [17] and in [18] was inactive. The call in experiment [19] was inactive.
